15 compounds from PubChem BioAssay (Tox21) can be followed below.

The nature of experiment [1]: qHTS RealTime-Glo MT Cell Viability Assay in HepG2 cells - 40 hour (AID 1224870). Also: nearly all actives have a fitted effect of over 50% in size. In a few lines: (§1)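 HepG2 cells mixed with RealTime-Glo MT reagents (NanoLuc plus cell-permeant prosubstrate) were seeded at 600 cells/well, incubated 5 h at 37 C/5% CO2, then pinned with compounds in DMSO; nonlytic luminescence tracked viability during 40 h treatment.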
(In general: Quantitative high-throughput screening tests each substance at several concentrations.)

The nature of experiment [2]: A CellTox Green Cytotoxicity Assay to monitor cytotoxicity in HEK293 cells - 40 hour (AID 1224871). Also: nearly all actives have a fitted effect of over 45% in size. In a few lines: (§2)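 Fluorescence intensity, read at 0, 8, 16, 24, 32 and 40 h of compound treatment, reflected dye binding to DNA of dead HEK293 cells; compounds (23 nL, DMSO) were added 5 h after plating cells with reagent.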
Experiment [3] is described as follows: qHTS RealTime-Glo MT Cell Viability Assay in HEK293 cells - 16 hour (AID 1224872). Also: top concentration of the series differs between compounds; nearly all actives have a fitted effect of over 50% in size. An outline of the steps: (§3)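 Assay medium contained NanoLuc luciferase plus cell-permeant prosubstrate, added with HEK293 cells at 600 cells/well. After 5 h at 37 C/5% CO2 compounds were added; plates stayed at 37 C for 40 h with serial luminescence reads.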
The nature of experiment [4]: qHTS RealTime-Glo MT Cell Viability Assay in HepG2 cells - 8 hour (AID 1224873). Also: nearly all actives have a fitted effect of over 55% in size. An outline of the steps: as §1
A short description of experiment [5]: qHTS RealTime-Glo MT Cell Viability Assay in HEK293 cells - 40 hour (AID 1224874). Also: nearly all actives have a fitted effect of over 50% in size. The settings on record: RealTime-Glo luminescence; max response: active compounds read low. An outline of the steps: (§4)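 Viable HEK293 cells reduce a cell-permeant prosubstrate; the product diffuses out and is consumed by NanoLuc in the medium to give light. Compounds went in after a 5 h incubation and plates were read over the treatment course.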

The nature of experiment [6]: A CellTox Green Cytotoxicity Assay to monitor cytotoxicity in HEK293 cells - 24 hour (AID 1224875). Also: series mostly up to about 77 µM; nearly all actives have a fitted effect of over 45% in size. An outline of the steps:
as §2

Experiment [7] in a line: A CellTox Green Cytotoxicity Assay to monitor cytotoxicity in HepG2 cells - 16 hour (AID 1224876). Also: nearly all actives have a fitted effect of over 45% in size. In a few lines:
(§5)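 Using 1536-well format, dye-containing HepG2 suspension was seeded, allowed 5 h at 37 C/5% CO2, dosed by pintool with compounds, positive and negative controls, and imaged for fluorescence across 40 h.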

The nature of experiment [8]: qHTS RealTime-Glo MT Cell Viability Assay in HepG2 cells - 32 hour (AID 1224877). Also: nearly all actives have a fitted effect of over 55% in size. An outline of the steps: (§6)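 qHTS, HepG2, 600 cells/well, RealTime-Glo (NanoLuc + prosubstrate) added with cells; 5 h preincubation; DMSO compound addition; 37 C; luminescence at 0/8/16/24/32/40 h.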
The nature of experiment [9]: A CellTox Green Cytotoxicity Assay to monitor cytotoxicity in HepG2 cells - 24 hour (AID 1224878). Also: nearly all actives have a fitted effect of over 45% in size. Also: potency is read from the fitted curve at half-maximal effect. In a few lines:
as §5

Experiment [10] is described as follows: A CellTox Green Cytotoxicity Assay to monitor cytotoxicity in HepG2 cells - 40 hour (AID 1224879). Also: nearly all actives have a fitted effect of over 40% in size. An outline of the steps:
as §5

Experiment [11] is described as follows: qHTS RealTime-Glo MT Cell Viability Assay in HEK293 cells - 0 hour (AID 1224880). An outline of the steps: as §4
The nature of experiment [12]: A CellTox Green Cytotoxicity Assay to monitor cytotoxicity in HepG2 cells - 0 hour (AID 1224882). Also: nearly all actives have a fitted effect of over 35% in size. An outline of the steps:
as §5

Experiment [13] can be described thus: A CellTox Green Cytotoxicity Assay to monitor cytotoxicity in HepG2 cells - 32 hour (AID 1224883). Also: nearly all actives have a fitted effect of over 50% in size. Also: potency is read from the fitted curve at half-maximal effect. In a few lines: as §5
Experiment [14] can be described thus: A CellTox Green Cytotoxicity Assay to monitor cytotoxicity in HEK293 cells - 8 hour (AID 1224884). Also: nearly all actives have a fitted effect of over 35% in size. An outline of the steps:
as §2

A short description of experiment [15]: qHTS RealTime-Glo MT Cell Viability Assay in HepG2 cells - 16 hour (AID 1224885). Also: nearly all actives have a fitted effect of over 50% in size. An outline of the steps:
as §6

Experiment [16] in a line: qHTS RealTime-Glo MT Cell Viability Assay in HEK293 cells - 24 hour (AID 1224886). An outline of the steps:
as §3

A short description of experiment [17]: qHTS RealTime-Glo MT Cell Viability Assay in HEK293 cells - 8 hour (AID 1224887). An outline of the steps: as §4
Experiment [18] can be described thus: A CellTox Green Cytotoxicity Assay to monitor cytotoxicity in HEK293 cells - 16 hour (AID 1224888). Also: nearly all actives have a fitted effect of over 35% in size. An outline of the steps: as §2
A short description of experiment [19]: qHTS RealTime-Glo MT Cell Viability Assay in HepG2 cells - 0 hour (AID 1224889). Also: nearly all actives have a fitted effect of over 50% in size. An outline of the steps: as §6
Experiment [20] can be described thus: A CellTox Green Cytotoxicity Assay to monitor cytotoxicity in HEK293 cells - 32 hour (AID 1224881). Also: nearly all actives have a fitted effect of over 40% in size. In a few lines: as §2

A number with no mark means an inactive call. Records with an inconclusive call do not appear. Active and inactive are the calls of the source. Calls follow the shape of the dose curve; as a rule, active = well fitted curve in the direction sought with a large enough effect in the repeat runs; inconclusive = weak or mixed curves; inactive = no such curve, though single readings can be large; an effect the other way counts as inactive or inconclusive.
% is scaled to controls: 0 for no effect and ±100 for the full control effect.

Consider `OC(CCN1CCCC1)(c1ccccc1)C1CCCCC1` (stereo not given), for which the Potency result in [1], in experiment [2], in [3], in experiment [4], in [6] and in experiment [7] was “inactive” in each case. The Potency result in [8], in [9], in experiment [10], in experiment [11], in experiment [12] and in [13] was “inactive” each time. The Potency result in [14], in [15], in [16], in [17], in [18] and in experiment [19] was “inactive” each time. In addition, the max response in experiment [5] was -3.9%.

With `CCC(=O)OC`, the Potency result in [1], in experiment [2], in experiment [3], in experiment [4], in [6] and in experiment [7] was “inactive” in each case. In addition, the Potency result in experiment [8], in experiment [11], in experiment [20], in [12], in [13] and in experiment [14] was “inactive” in each case. Besides, the Potency result in [15], in [16], in experiment [17], in [18] and in [19] was “inactive” each time. Also, the max response in experiment [5] is 4.28%.

For the compound `CCC(OCCCOC)OC(C)=O` (stereo not given), the Potency entry in experiment [1], in [2], in [3], in [4], in experiment [6] and in experiment [7] was “inactive” in each case. For the same compound, the Potency entry in experiment [8], in experiment [9], in [11], in experiment [20], in [12] and in experiment [13] was “inactive” each time. Also, the Potency entry in experiment [15], in [16], in experiment [17], in experiment [18] and in [19] was “inactive” throughout. Further, the max response in experiment [5] was 3.03%.

Consider `CC(C)=CCC/C(C)=C/CC/C(C)=C/CCC(=O)OC/C=C(\C)CCC=C(C)C`, for which the Potency result in experiment [1], in experiment [2], in experiment [3], in experiment [4], in experiment [6] and in experiment [7] was “inactive” throughout. Also, the Potency result in [8], in [9], in [11], in [20], in [12] and in experiment [13] was “inactive” in each case. The Potency result in experiment [14], in experiment [15], in experiment [16], in experiment [17], in experiment [18] and in [19] was “inactive” in each case. Moreover, the max response in experiment [5] is 2.19%.

With `C=C1CCC2CC1C2(C)C` (stereo not given), the Potency entry in [1], in experiment [2], in experiment [3], in experiment [4], in experiment [6] and in [7] was “inactive” each time. Also, the Potency entry in experiment [8], in experiment [10], in experiment [11], in [12], in experiment [13] and in [14] was “inactive” throughout. In addition, the Potency result in experiment [15], in experiment [16], in [17], in experiment [18] and in experiment [19] was “inactive” throughout. In experiment [5], the max response is 0.0757%.

As to `Brc1cc(Br)c(Oc2cc(Br)c(Br)cc2Br)cc1Br`, the Potency entry in experiment [1], in [2], in [3], in [4], in experiment [6] and in [7] was “inactive” each time. The Potency result in experiment [8], in [9], in experiment [11], in experiment [12], in experiment [13] and in [14] was “inactive” in each case. Also, the Potency result in experiment [15], in experiment [16], in [17], in experiment [18] and in experiment [19] was “inactive” in each case. For the same compound, the max response in experiment [5] was -1.98%.

Consider `O[C@@H]1CO[C@H]2[C@@H]1OC[C@@H]2O`, for which the Potency result in [1], in [2], in experiment [3], in experiment [4], in experiment [6] and in experiment [7] was “inactive” each time. For the same compound, the Potency entry in [8], in experiment [11], in [12], in [13], in [14] and in [15] was “inactive” throughout. The Potency result in [16], in experiment [17] and in [18] was “inactive” in each case. The max response in [5] was 8.95%.

Turning to `c1ccc2sc(SN(C3CCCCC3)C3CCCCC3)nc2c1`, the Potency entry in experiment [1], in experiment [2], in experiment [3], in [4], in [6] and in [7] was “inactive” throughout. In addition, the Potency result in experiment [9], in experiment [10], in [11], in experiment [20], in [12] and in [13] was “inactive” in each case. The Potency result in experiment [14], in experiment [15], in experiment [16], in experiment [17], in experiment [18] and in [19] was “inactive” throughout. Besides, the max response in experiment [5] is 3.85%.

In the case of `CCCCCCCCC(CCCCCC)C(=O)O` (stereo not given), the Potency entry in experiment [1], in experiment [2], in [3], in experiment [4], in experiment [6] and in [7] was “inactive” each time. Further, the Potency entry in experiment [8], in experiment [20], in experiment [12], in experiment [14], in experiment [15] and in experiment [16] was “inactive” in each case. Besides, the Potency entry in experiment [17], in experiment [18] and in experiment [19] was “inactive” in each case. The max response in [5] is -3.96%. The Potency in experiment [9] and in [13] was 61.6 µM (active) each time.

For the compound `CCOC(C)=O`, the Potency result in experiment [1], in experiment [2], in experiment [3], in experiment [4], in [6] and in experiment [7] was “inactive” each time. Further, the Potency entry in experiment [8], in experiment [10], in experiment [11], in experiment [20], in experiment [12] and in experiment [13] was “inactive” in each case. Further, the Potency entry in [14], in experiment [15], in experiment [16], in experiment [17] and in experiment [18] was “inactive” in each case. The max response in experiment [5] was 0.693%.

Turning to `CN1CC(=O)N2[C@H](c3ccc4c(c3)OCO4)c3[nH]c4ccccc4c3C[C@@H]2C1=O`, the Potency result in [1], in [2], in experiment [3], in [4], in experiment [6] and in experiment [7] was “inactive” each time. Moreover, the Potency result in experiment [8], in experiment [9], in experiment [11], in [20], in experiment [12] and in [13] was “inactive” each time. Moreover, the Potency entry in experiment [14], in experiment [15], in experiment [16], in [17], in experiment [18] and in [19] was “inactive” throughout. Further, in [5], the max response was -16.3%.

As to `CCC(C)COC(C)=O` (stereo not given), the Potency entry in [1], in experiment [2], in [3], in experiment [4], in experiment [6] and in experiment [7] was “inactive” in each case. Moreover, the Potency result in experiment [8], in experiment [9], in [11], in experiment [12], in [13] and in experiment [14] was “inactive” throughout. The Potency entry in experiment [15], in experiment [16], in experiment [17], in [18] and in experiment [19] was “inactive” each time. Further, in [5], the max response was 12%.

In the case of `O=C1c2ccccc2C(=O)c2c(O)c(O)cc(O)c21`, the Potency entry in experiment [1], in experiment [2], in experiment [3], in [4], in experiment [6] and in [7] was “inactive” throughout. The Potency result in experiment [8], in experiment [9], in experiment [11], in experiment [20], in experiment [12] and in experiment [13] was “inactive” each time. Also, the Potency result in experiment [14], in [15], in experiment [16], in experiment [17], in experiment [18] and in [19] was “inactive” each time. In addition, the max response in [5] is 9.06%.

Consider `FC(F)(F)c1ccccc1Cl`, for which the Potency result in [1], in experiment [2], in experiment [3], in experiment [4], in experiment [6] and in [7] was “inactive” in each case. For the same compound, the Potency result in [9], in experiment [10], in experiment [11], in [20], in [12] and in [13] was “inactive” throughout. Further, the Potency result in experiment [14], in [15], in experiment [16], in [17], in experiment [18] and in [19] was “inactive” throughout. The max response in experiment [5] was -1.41%.

As for `Cc1ccc(CO)cc1`, the Potency entry in [1], in experiment [2], in experiment [3], in [4], in experiment [6] and in experiment [7] was “inactive” each time. For the same compound, the Potency entry in experiment [9], in experiment [10], in experiment [11], in [20], in experiment [12] and in experiment [13] was “inactive” in each case. Also, the Potency entry in [14], in [15], in experiment [16], in experiment [17], in experiment [18] and in experiment [19] was “inactive” throughout. In addition, the max response in experiment [5] was 18.5%.
